In the supplement of paper PMC6555819:

Columns and labels:
Assay in all cases: PBM binding z-score (relative to random genomic background probes); higher = stronger binding; sequences stand for … in GC…GCGATTGACAGCGTAGAATGAAGG
[1] = system: FXR:RXRa (NR concentration 270 nM, RXRa partner concentration 90 nM)
Procedure, shortened: (§1)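 Regression normalization was applied to scanned fluorescence from custom Agilent 4×180K protein-binding microarrays. Before scanning, arrays were incubated 1 h with ligand-free nuclear receptor dimers, and binding was detected with antibodies against each partner (one per run). Binding z-scores use the random background probes as reference.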

[2] = system: LXRa:RXRa (NR concentration 270 nM, RXRa partner concentration 90 nM)
Procedure, shortened: as §1

[3] = system: LXRa homodimer (NR concentration 270 nM)
Procedure, shortened: as §1

[4] = system: LXRb:RXRa (NR concentration 270 nM, RXRa partner concentration 90 nM)
Procedure, shortened: as §1

[5] = system: LXRb homodimer (NR concentration 270 nM)
Procedure, shortened: as §1

[6] = system: PPARa:RXRa (NR concentration 270 nM, RXRa partner concentration 90 nM)
Procedure, shortened: as §1

[7] = system: PPARg:RXRa (NR concentration 180 nM, RXRa partner concentration 90 nM)
Procedure, shortened: as §1

[8] = system: PPARg:RXRa 270nM:90nM, anti-RXR (NR concentration 270 nM, RXRa partner concentration 90 nM)
Procedure, shortened: as §1

[9] = system: PPARg:RXRa 30nM:10nM, anti-RXR (NR concentration 30 nM, RXRa partner concentration 10 nM)
Procedure, shortened: as §1

[10] = system: PPARg:RXRa 90nM:30nM, anti-RXR (NR concentration 90 nM, RXRa partner concentration 30 nM)
Procedure, shortened: as §1

[11] = system: PPARg:RXRa DBDmut IVT, anti-RXR (DBD mutation: RXRa K156A/R161A, NR concentration 270 nM, RXRa partner concentration 90 nM)
Procedure, shortened: as §1

[12] = system: PPARg:RXRa IVT, anti-PPARg (NR concentration 270 nM, RXRa partner concentration 90 nM)
Procedure, shortened: as §1

[13] = system: PPARg DBDmut:RXRa IVT, anti-PPARg (DBD mutation: PPARg1 K132A/R137A, NR concentration 270 nM, RXRa partner concentration 90 nM)
Procedure, shortened: as §1

[14] = system: PPARg DBDmut IVT, anti-PPARg (DBD mutation: PPARg1 K132A/R137A, NR concentration 270 nM)
Procedure, shortened: as §1

[15] = system: PPARg homodimer (NR concentration 180 nM)
Procedure, shortened: as §1

[16] = system: PXR:RXRa (NR concentration 270 nM, RXRa partner concentration 90 nM)
Procedure, shortened: as §1

[17] = system: PXR homodimer (NR concentration 270 nM)
Procedure, shortened: as §1

[18] = system: RARa:RXR (NR concentration 270 nM, RXRa partner concentration 90 nM)
Procedure, shortened: as §1

[19] = system: RARa homodimer (NR concentration 270 nM)
Procedure, shortened: as §1

[20] = system: RARb:RXRa (NR concentration 270 nM, RXRa partner concentration 90 nM)
Procedure, shortened: as §1

Sequence	PBM binding z-score [1]	PBM binding z-score [2]	PBM binding z-score [3]	PBM binding z-score [4]	PBM binding z-score [5]	PBM binding z-score [6]	PBM binding z-score [7]	PBM binding z-score [8]	PBM binding z-score [9]	PBM binding z-score [10]	PBM binding z-score [11]	PBM binding z-score [12]	PBM binding z-score [13]	PBM binding z-score [14]	PBM binding z-score [15]	PBM binding z-score [16]	PBM binding z-score [17]	PBM binding z-score [18]	PBM binding z-score [19]	PBM binding z-score [20]
CGTCCAAGGTCAGAGTGGTCAGTGAATGCCGAGT	4.91	3.23	0.338	2.49	-0.0536	3.83	1.79	2.5	0.0236	1.35	2.5	2.37	-0.175	-0.939	2.59	2.78	1.03	3.16	0.908	4.8
CGAACTAGGTCATTGCCAGGACAGTGAATAGTAA	3.98	2.75	0.491	1.6	-0.019	4.39	6.96	6.06	3.25	5.51	8.25	7.95	1.34	0.503	1.04	1.4	0.261	1.87	0.423	3.44
TCTCGGAGGACACAAAAGGTCAGAGCTCGACATC	2.8	4.16	2.83	3.27	0.142	3.53	1.51	2.66	2.44	2.62	1.53	1.65	-0.0324	-0.692	3.51	3.82	0.682	4.29	1.33	4.08
TCATATAGGTAAAAGGTGAAAGCCGGTGTGGTAA	1.71	2.07	0.0111	1.77	-0.0293	5.73	8.8	8.59	8.83	9.1	5.44	4.98	0.678	1.17	1.42	1.58	0.293	2.92	0.942	1.95
CCAGACAGGTGAGAAGGTAACTCTGCCTCGATTA	0.00014	0.0948	-0.229	0.114	-0.103	0.793	0.466	0.906	-0.293	0.346	1.34	0.644	-0.0545	-0.239	0.832	0.051	0.394	0.441	-0.197	0.638
GCTTACGGGTCAAAGGTTATCGCATGAATAGAAT	7.98	5.85	0.561	5.81	0.413	6.94	11.7	9.26	8.55	10.3	5.17	6.06	0.968	0.942	2.75	6.19	0.364	8.16	0.571	4.76
CGTCCAAGGTCAAGATCAGTGAAAGAGACTCGAA	6.95	4.97	0.248	3.85	0.6	5.63	4.78	5.2	1.46	3.58	3.03	3.31	0.858	0.353	2.49	3.3	0.349	3.99	1.69	5.14
ACTAGCAGGCCAAGTTTGGGTCACTAAAACAAAG	0.0701	0.104	-0.274	0.749	-0.496	1.58	0.26	0.637	-0.145	0.427	0.86	1.41	-0.183	-0.616	0.00653	0.707	-0.272	1.49	-0.238	1.79
